For 15 molecules, inhibition results are on record in ChEMBL document CHEMBL1961873, “Compounds: GSK PKIS; Assays: Nanosyn kinase panel” (2012).

The structures appear in SMILES notation. Where “and” joins values, the source holds several entries; their conditions need not be identical. Equal values may be shown once.

The subject of assay [1] is Proto-oncogene tyrosine-protein kinase receptor Ret (Homo sapiens), P07949 [Y791F]. The conditions noted are these: at 1 µM.
In assay [2] the target is Macrophage-stimulating protein receptor (Homo sapiens) (UniProt Q04912). The conditions noted are these: at 0.1 µM.
The target is the same in assay [3]. The conditions noted are these: at 1 µM.
In assay [4] the target is Proto-oncogene tyrosine-protein kinase ROS (Homo sapiens) (UniProt P08922). The conditions noted are these: at 0.1 µM.
The target is the same in assay [5]. The conditions noted are these: at 1 µM.
For assay [6], the target named is Proto-oncogene tyrosine-protein kinase Src (Homo sapiens) (UniProt P12931). The conditions noted are these: at 0.1 µM.
Assay [7] has the same target. The conditions noted are these: at 1 µM.
For assay [8], the target named is Tyrosine-protein kinase Srms (Homo sapiens) (UniProt Q9H3Y6). The conditions noted are these: at 0.1 µM.
Assay [9] has the same target. The conditions noted are these: at 1 µM.
The target in assay [10] is Tyrosine-protein kinase SYK (Homo sapiens) (UniProt P43405). The conditions noted are these: at 0.1 µM.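 Note: reported percentages are mean inhibition values for SYK.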

Sequence of Tyrosine-protein kinase Srms (Homo sapiens) (Q9H3Y6 whole entry): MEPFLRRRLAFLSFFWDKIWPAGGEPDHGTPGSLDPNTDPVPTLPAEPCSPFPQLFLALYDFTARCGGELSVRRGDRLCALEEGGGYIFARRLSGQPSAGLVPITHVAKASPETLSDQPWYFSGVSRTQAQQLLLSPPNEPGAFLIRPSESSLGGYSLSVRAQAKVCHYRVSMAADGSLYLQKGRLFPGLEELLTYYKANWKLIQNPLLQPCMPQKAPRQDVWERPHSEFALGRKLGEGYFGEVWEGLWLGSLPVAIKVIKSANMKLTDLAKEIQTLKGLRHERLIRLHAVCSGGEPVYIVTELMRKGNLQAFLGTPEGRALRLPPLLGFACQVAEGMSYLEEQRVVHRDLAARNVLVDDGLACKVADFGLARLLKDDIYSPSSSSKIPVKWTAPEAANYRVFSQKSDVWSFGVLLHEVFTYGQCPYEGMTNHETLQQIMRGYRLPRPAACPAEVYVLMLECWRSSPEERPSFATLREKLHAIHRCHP
Sequence of Macrophage-stimulating protein receptor (Homo sapiens) (Q04912 25-304 limits assumed): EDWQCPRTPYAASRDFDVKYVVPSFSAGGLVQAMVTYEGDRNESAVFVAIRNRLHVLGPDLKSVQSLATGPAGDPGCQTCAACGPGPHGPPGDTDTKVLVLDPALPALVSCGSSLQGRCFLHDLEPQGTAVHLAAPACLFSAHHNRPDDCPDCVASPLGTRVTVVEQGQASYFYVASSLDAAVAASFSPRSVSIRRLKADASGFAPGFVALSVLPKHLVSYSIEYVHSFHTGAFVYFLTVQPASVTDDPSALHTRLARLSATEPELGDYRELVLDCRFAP
Sequence of Macrophage-stimulating protein receptor (Homo sapiens) (Q04912 310-1400 limits assumed): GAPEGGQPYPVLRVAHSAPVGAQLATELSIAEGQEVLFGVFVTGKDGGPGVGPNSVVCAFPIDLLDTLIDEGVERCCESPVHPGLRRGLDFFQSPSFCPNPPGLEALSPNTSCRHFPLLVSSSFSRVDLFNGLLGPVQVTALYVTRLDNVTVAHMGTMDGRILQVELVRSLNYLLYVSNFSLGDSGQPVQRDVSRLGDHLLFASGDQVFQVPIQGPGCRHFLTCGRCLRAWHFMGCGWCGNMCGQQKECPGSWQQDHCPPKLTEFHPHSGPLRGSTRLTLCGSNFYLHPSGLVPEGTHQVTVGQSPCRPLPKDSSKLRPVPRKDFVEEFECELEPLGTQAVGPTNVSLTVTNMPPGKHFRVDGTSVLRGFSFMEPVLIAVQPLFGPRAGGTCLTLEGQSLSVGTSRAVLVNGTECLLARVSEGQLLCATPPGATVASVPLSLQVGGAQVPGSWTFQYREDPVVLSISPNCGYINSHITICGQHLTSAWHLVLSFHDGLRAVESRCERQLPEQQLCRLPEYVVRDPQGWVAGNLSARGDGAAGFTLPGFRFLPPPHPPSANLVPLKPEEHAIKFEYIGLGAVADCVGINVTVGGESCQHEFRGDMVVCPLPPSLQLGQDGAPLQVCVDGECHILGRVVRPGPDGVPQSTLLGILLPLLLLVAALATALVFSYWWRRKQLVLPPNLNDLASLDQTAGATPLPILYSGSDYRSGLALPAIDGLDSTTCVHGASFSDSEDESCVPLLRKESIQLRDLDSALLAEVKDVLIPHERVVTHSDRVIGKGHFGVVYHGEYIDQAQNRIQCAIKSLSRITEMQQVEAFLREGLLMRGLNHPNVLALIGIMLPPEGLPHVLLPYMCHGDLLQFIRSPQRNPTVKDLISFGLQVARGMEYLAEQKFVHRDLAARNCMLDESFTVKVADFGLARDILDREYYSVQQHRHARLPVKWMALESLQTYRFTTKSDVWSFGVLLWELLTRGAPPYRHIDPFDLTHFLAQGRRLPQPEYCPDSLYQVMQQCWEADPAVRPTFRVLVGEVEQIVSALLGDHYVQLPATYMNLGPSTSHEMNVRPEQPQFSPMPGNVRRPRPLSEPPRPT
Sequence of Proto-oncogene tyrosine-protein kinase Src (Homo sapiens) (P12931 2-536 limits assumed): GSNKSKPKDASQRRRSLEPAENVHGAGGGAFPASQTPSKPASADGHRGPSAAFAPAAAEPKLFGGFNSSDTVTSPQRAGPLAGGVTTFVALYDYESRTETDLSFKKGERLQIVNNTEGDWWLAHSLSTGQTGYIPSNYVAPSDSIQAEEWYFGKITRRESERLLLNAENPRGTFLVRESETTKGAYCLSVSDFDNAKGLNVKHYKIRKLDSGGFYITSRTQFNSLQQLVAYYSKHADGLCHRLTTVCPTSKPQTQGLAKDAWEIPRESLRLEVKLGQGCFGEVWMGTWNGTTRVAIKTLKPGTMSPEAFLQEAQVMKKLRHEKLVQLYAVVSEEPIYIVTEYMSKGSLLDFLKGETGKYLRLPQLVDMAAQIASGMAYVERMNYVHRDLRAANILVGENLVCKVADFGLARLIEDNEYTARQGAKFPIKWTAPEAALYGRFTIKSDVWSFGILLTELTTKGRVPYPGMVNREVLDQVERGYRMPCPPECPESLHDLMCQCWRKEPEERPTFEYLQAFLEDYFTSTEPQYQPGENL
Sequence of Proto-oncogene tyrosine-protein kinase ROS (Homo sapiens) (P08922 whole entry): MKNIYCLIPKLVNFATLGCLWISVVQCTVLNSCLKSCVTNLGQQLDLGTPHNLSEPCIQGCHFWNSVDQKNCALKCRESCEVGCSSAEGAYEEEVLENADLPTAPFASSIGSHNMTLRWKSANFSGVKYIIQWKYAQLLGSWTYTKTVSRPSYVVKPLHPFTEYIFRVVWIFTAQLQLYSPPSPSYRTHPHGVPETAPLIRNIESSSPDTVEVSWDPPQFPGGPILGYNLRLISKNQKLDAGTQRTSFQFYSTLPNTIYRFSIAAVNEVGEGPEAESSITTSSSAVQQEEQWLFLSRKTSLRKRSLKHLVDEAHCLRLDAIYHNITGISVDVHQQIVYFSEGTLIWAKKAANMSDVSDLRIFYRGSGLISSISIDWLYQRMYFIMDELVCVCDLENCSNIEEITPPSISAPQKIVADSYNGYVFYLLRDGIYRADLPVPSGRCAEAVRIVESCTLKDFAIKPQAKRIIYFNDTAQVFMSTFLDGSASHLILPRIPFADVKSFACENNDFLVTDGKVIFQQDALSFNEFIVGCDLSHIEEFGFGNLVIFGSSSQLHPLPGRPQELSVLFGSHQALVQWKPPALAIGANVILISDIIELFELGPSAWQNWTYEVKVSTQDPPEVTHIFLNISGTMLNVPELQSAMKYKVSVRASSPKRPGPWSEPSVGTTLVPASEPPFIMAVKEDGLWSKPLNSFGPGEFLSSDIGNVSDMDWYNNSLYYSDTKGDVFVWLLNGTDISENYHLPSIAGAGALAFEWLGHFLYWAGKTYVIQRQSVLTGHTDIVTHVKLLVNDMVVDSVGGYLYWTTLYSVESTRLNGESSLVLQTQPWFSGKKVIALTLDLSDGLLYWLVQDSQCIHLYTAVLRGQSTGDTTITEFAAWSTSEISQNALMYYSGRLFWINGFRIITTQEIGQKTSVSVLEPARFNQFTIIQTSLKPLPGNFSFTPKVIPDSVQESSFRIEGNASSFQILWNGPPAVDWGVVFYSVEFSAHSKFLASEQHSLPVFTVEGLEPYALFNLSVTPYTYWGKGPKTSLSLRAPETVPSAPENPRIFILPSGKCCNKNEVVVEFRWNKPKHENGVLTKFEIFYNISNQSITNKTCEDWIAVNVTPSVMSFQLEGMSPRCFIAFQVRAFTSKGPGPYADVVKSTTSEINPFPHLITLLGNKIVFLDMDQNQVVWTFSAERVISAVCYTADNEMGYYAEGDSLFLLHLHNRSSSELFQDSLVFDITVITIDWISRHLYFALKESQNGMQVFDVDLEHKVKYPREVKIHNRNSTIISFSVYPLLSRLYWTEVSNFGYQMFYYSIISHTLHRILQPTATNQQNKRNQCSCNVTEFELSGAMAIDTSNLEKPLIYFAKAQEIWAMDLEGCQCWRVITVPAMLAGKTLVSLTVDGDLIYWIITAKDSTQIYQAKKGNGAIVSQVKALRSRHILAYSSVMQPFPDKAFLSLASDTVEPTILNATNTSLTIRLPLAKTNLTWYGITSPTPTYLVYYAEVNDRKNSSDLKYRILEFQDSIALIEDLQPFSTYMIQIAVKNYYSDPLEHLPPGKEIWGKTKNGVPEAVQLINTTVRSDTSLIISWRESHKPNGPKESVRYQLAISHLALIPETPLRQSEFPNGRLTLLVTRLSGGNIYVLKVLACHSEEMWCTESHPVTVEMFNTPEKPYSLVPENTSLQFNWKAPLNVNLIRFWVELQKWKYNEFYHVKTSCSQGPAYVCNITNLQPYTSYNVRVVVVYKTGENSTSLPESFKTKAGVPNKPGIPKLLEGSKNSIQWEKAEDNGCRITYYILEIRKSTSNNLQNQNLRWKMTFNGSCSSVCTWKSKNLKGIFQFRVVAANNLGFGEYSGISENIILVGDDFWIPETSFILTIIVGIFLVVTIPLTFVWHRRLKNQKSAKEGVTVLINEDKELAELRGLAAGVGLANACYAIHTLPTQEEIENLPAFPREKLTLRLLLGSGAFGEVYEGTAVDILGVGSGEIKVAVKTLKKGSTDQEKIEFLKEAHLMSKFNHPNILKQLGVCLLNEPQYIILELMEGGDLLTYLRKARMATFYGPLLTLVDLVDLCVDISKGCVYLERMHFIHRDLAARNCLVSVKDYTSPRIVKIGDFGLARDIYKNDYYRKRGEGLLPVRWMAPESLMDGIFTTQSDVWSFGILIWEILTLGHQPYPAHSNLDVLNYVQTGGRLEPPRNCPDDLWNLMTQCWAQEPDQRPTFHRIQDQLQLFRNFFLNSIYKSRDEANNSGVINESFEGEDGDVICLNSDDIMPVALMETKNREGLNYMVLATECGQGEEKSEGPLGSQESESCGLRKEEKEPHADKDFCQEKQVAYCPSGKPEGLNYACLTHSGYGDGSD

For orientation: inhibition means the relative decrease from the control value, in per cent. Consider `CS(=O)(=O)CCNCc1ccc(-c2ccc3ncnc(Nc4ccc(OCc5ccccc5)cc4)c3c2)o1`, for which the inhibition in assay [1] was determined as 9.58%; in assay [2], 2.59%; in assay [3], 3.8%; in assay [4], 1.11%; in assay [5], 8.89%; in assay [6], 9.13%. Besides, the inhibition in assay [7] is 12.5%; in [8], -0.68%; in assay [9], 2.59%; in assay [10], 1.7%.

With `CN1CCC(C(=O)Nc2n[nH]c3nc(-c4ccc(O)cc4)c(Br)cc23)CC1`, the inhibition was 20.8% and 5.43% in assay [1]; -1.02% and 7.11% in assay [2]; 6.18% and 11.8% in [3]; 5.2% and 4.89% in assay [4]; 10.4% and 1.96% in assay [5]; 6.76% and 6.26% in assay [6]. Moreover, the inhibition in assay [7] was 9.87% and 8.29%; in assay [8], -2.12% and 1.04%; in assay [9] it was -1.75% and -1%; in assay [10] it was -0.18% and 0.92%.

Turning to `CS(=O)(=O)CCNCc1ccc(-c2ccc3ncnc(Nc4ccc(OCc5cccc(C(F)(F)F)c5)cc4)c3c2)o1`, the inhibition in [1] is 6.5%; in assay [2], -1.41%; in assay [3], 3.05%; in assay [4], 6.2%; in assay [5], 8.72%; in [6], 9.03%. For the same molecule, the inhibition in assay [7] was 15.8%; in assay [8], -3.48%; in assay [9], -3.22%; in assay [10], -1.19%.

On to `NC(=O)c1ccc2c(-c3ccnc(NCCCO)n3)c(-c3ccc(F)cc3)nn2c1`, for which the inhibition was 19.4% in [1]; 2.03% in assay [2]; 9.13% in assay [3]; 8.51% in assay [4]; 10.6% in assay [5]; 0.24% in assay [6]. The inhibition in [7] is 12.9%; in [8], 15%; in [9], 4.79%; in assay [10], -5.36%.

Consider `COc1ccc2ncn(-c3cc(O[C@H](C)c4ccccc4C(F)(F)F)c(C(N)=O)s3)c2c1`, for which the inhibition in assay [1] was 4.51%; in assay [2], -2.2%; in assay [3], 0.45%; in assay [4], 2.67%; in assay [5], 3.29%; in assay [6] it was -2.12%. For the same molecule, the inhibition in assay [7] was -0.06%; in [8], 3.94%; in assay [9] it was 1.04%; in assay [10], -1.01%.

With `O=C(O[C@H]1CN[C@H](C#Cc2cc3ncnc(Nc4ccc5c(ccn5Cc5cc(F)ccc5F)c4)c3s2)C1)N1CCOCC1`, the inhibition in assay [1] is 19.6%; in [2], -0.04%; in assay [3] it was 7.89%; in assay [4], 5.19%; in assay [5], 6.27%; in assay [6], 0.52%. In addition, the inhibition in assay [7] was 8.86%; in [8] it was -2.61%; in [9] it was -3.38%; in assay [10] it was -0.55%.

For `NS(=O)(=O)c1cccc(N/C=C2\C(=O)Nc3ccccc32)c1`, the inhibition is 34.3% in [1]; -4.07% in [2]; 7.57% in assay [3]; 5.69% in assay [4]; 9.87% in assay [5]; 1.93% in assay [6]. The inhibition was 12.9% in [7], -0.1% in assay [8], -1.56% in assay [9] and -6.93% in assay [10].

For `CN1CCC(n2cnc(-c3ccc(F)cc3)c2-c2ccnc(NCCO)n2)CC1`, the inhibition is 15.2% in [1]; -0.99% in [2]; -1.06% in assay [3]; 6.65% in assay [4]; 2.72% in assay [5]; 2.31% in assay [6]. In addition, the inhibition was 7.94% in assay [7], -0.64% in assay [8], -0.42% in [9] and -2.08% in [10].

On to `COc1cc(N2CCN(C(C)C)CC2)ccc1Nc1nc(Nc2cccc3ncccc23)c2cc[nH]c2n1`, for which the inhibition in [1] is 14.2%; in [2] it was -0.12%; in assay [3], 1.56%; in assay [4], 7.82%; in [5], 45.3%; in assay [6], 2%. For the same molecule, the inhibition in [7] is 0.42%; in assay [8], 0.04%; in assay [9] it was 0.63%; in [10], -1.08%.

Turning to `CNC(=O)c1cncc(/C=C/c2ccccc2C)c1`, the inhibition is 12.3% in assay [1]; 1.43% in [2]; 5.25% in [3]; 4.35% in [4]; 5.86% in assay [5]; 8.47% in assay [6]. The inhibition in [7] is 13.7%; in assay [8], 1.18%; in assay [9], 0.97%; in [10] it was -0.75%.

With `Cc1nnc(-c2cccc(-c3ccc(C(=O)NCC4CC4)cc3)c2)o1`, the inhibition in assay [1] turned out to be 14.4%; in [2], 3.19%; in assay [3] it was 8.29%; in assay [4], 5.45%; in assay [5] it was 6.04%; in [6], 12.5%. The inhibition in assay [7] was 10.2%; in assay [8], -2.52%; in assay [9] it was 2.96%; in [10] it was -3.49%.

With `N#Cc1ccc2c(-c3ccnc(NC4CC4)n3)c(-c3ccc(F)cc3)nn2c1`, the inhibition in assay [1] was 10.8%; in assay [2], 2.34%; in [3] it was 0.41%; in [4], 1.21%; in [5], 1.91%; in assay [6] it was 2.91%. The inhibition in [7] is 3.58%; in assay [8], 0.49%; in assay [9] it was -0.99%; in assay [10], 0.61%.

With `CC1=C(C(=O)Nc2ccc3[nH]ncc3c2)C(c2ccc(F)cc2)N=C(c2ccc(C(F)(F)F)nc2)N1` (stereo not given), the inhibition was 43% in assay [1]; 7.5% in [2]; 5.38% in assay [3]; 4.98% in [4]; 14.9% in assay [5]; -1.49% in assay [6]. Moreover, the inhibition was 9.03% in assay [7], 1.74% in assay [8], 1.21% in assay [9] and 3.11% in [10].

In the case of `Cn1c(-c2nonc2N)nc2cnccc21`, the inhibition in [1] was 7.82%; in assay [2], 5.57%; in [3], -0.92%; in assay [4], 2.77%; in assay [5], 3.73%; in assay [6], -0.58%. Besides, the inhibition is 6.9% in assay [7], 0.1% in assay [8], 4.56% in assay [9] and -1.4% in assay [10].

As for `CC1=C(C(=O)Nc2ccc3[nH]nc(C)c3c2)C(c2ccc(C(F)(F)F)cc2)CC(=O)N1` (stereo not given), the inhibition in [1] worked out at 38.1%; in assay [2], 5.1%; in assay [3], 23.9%; in [4], 4.15%; in [5], 17.6%; in assay [6], 1.6%. For the same molecule, the inhibition in [7] was 22.7%; in assay [8] it was 0.76%; in [9] it was -1.98%; in [10], -4.6%.
